Screens from PubChem.
EBV LMP1 NFkB: reduces LMP1-driven NF-kappaB luciferase signal. LMP1-induced NF-kappaB luciferase reporter cells, luminescence. inhibition, % at 12.5 µM. 350,000 tested, 0.69% active. AID 504558; in the data active = inhibition above about 41%; inconclusive = no clear call, values can overlap the other calls;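 note: 0% = neutral control wells and 100% = reference inhibitor control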
Peg3 prom inh: inhibitors of Peg3 promoter; HeLa PEG-Prom luciferase reporter, luminescence, overnight; inhibition, % at 20 µM; 360,000 tested, 1.7% active; AID 588405;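 active = inhibition of at least 50% at 20 µM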
CF NFkB inh: blocks PAF-induced NF-kB reporter in cystic fibrosis cells | KKLEB NF-kB-GFP reporter, GFP fluorescence overnight | inhibition, % at 5 µM | 360,000 tested, 0.86% active;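 active = at least 50% inhibition at 5 µM, scaled per plate between neutral and stimulator controls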;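 note: PAF is a Pseudomonas aeruginosa culture filtrate used as stimulus; plate controls were PAF-stimulated DMSO wells for no effect and unstimulated DMSO wells for full effect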
KKLEB cytotox: counter-screen for CF NF-kB inhibitors: cytotoxicity | KKLEB CF airway cells viability, ATPlite luminescence, overnight; hits give low values; cells stimulated with P. aeruginosa culture filtrate | activity change (cytotoxicity), % at 5 µM | 360,000 tested, 0.36% active | AID 602141;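 active = corrected activity change at or below -50% at 5 µM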
HIF-2a inh: blocks HIF-2a reporter activity. 786-0 RCC cells HIF-2a reporter, luciferase luminescence, overnight. inhibition, % at 18.8 µM. 360,000 tested, 0.72% active. AID 624352;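 active = inhibition of the luminescence signal of 40% or more relative to plate controls, in a single-dose primary screen at 18.75 µM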
Shn3 inh set2: reduces Shn3 3'UTR luciferase signal in osteoblasts; AID 588674; inhibition, % at 12.5 µM; 360,000 tested, 0.52% active; Clone20 osteoblast Shn3 3'UTR firefly luciferase, 24 h;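 active = mean inhibition of at least 75% with every replicate also reaching 75%; inconclusive = mean inhibition at least 75% but some replicate below; inactive = mean inhibition below 75%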;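 note: 0% = median of neutral control wells and 100% = pilot-screen positive control compound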
* = called active by the depositor; ? = inconclusive; nt = not tested or not shown. Compounds with a hit are over-represented: about 2.9% of the library has one in this group of screens.

SMILES | EBV LMP1 NFkB | Peg3 prom inh | CF NFkB inh | KKLEB cytotox | HIF-2a inh | Shn3 inh set2
COc1ccc(C(C(=O)NC2CCCCC2)N(Cc2ccco2)C(=O)c2snc(C(N)=O)c2N)cc1 (centres undefined) | -26 | 58* | 8 | -14 | 12 | 8
Cc1ccccc1C(=O)N1CCN(c2ccc(NC(=O)c3ccco3)cc2Cl)CC1 | 51* | 7 | 45 | -6 | 15 | 54
CC(C(=O)Nc1cccnc1)n1cc([N+](=O)[O-])cn1 (centres undefined) | 5 | 5 | -1 | -11 | 17 | -23
Cc1ccc(NC(=O)CSc2nnnn2-c2ccc3c(c2)OCO3)cc1C | 9 | 33 | 65* | -54* | 13 | 39
CN(C)CCCNC(=O)c1ccc(-c2cc3nc(NCc4cccnc4)n(C)c(=O)c3s2)cc1 | nt | 0 | -32 | 1 | 7 | -19
CC(C)N1CCN(c2ccc(OC[C@H]3CO[C@](Cn4cncn4)(c4ccc(Cl)cc4Cl)O3)cc2)CC1 | 56* | 47 | 8 | 10 | 7 | 2
CCOC(=O)c1c(NC(=O)CNC2CCCCC2)sc(C)c1C | -7 | 90* | 23 | -8 | 22 | -5
CN(C)S(=O)(=O)N1CCC(Oc2ccc(C(=O)NC3Cc4ccccc4C3)cc2)CC1 | 1 | -120 | -16 | 2 | -129 | 21
CC1(C2CC2)NC(=O)N(CC(=O)Nc2ccccc2-c2ccccc2)C1=O (centres undefined) | 7 | -5 | -2 | -6 | 7 | 9
COc1cccc(NC(=O)COC(=O)c2c3c(nc4ccccc24)CCC(C)C3)c1 (centres undefined) | 22 | 71* | -8 | 0 | -52 | 51
CCc1n[n+](CC(=O)c2ccccc2)c(N)s1 | 52* | -28 | -5 | -5 | -30 | 23
COc1ccc(-c2nc3ccccc3c(C(=O)Nc3ccc(S(=O)(=O)Nc4cc(C)on4)cc3)c2C)cc1 | 50* | 27 | 27 | -9 | 6 | 7
N#Cc1ccsc1NC(=O)c1cccc([N+](=O)[O-])c1 | -3 | -38 | 16 | -6 | -15 | 19
O=C(NNc1nc2ccc(Cl)cc2s1)c1cc(-c2cccs2)nc2ccccc12 | 27 | 87* | 38 | -19 | 14 | 2
COc1ccccc1OCC(=O)c1[nH]c(C)c(C(C)=O)c1C | 14 | -18 | -25 | 4 | -5 | 85*
COC(=O)CSc1ncnc2c1sc1nc3c(cc12)COC(C)(C)C3 | 51* | 29 | 4 | 9 | 26 | -14
Oc1c(Cl)cc(CN2CCOCC2)c2cccnc12 | 7 | 31 | 48 | -42 | -11 | 90*
Cc1ccc(C(=S)N2CCCCCC2)cc1 | -1 | 1 | 7 | 0 | 4 | 9
N/C(Cc1ccccc1)=N\OC(=O)c1cccc2ccccc12 | -17 | 78* | 1 | -1 | -42 | -9
O=C(O)c1ccc(N/N=C/C2=Cc3ccccc3OC2)cc1 | -23 | -325 | 9 | 16 | -351 | -62
CCOCCn1ccc2c(OCC(=O)Nc3ccc(OC)cc3OC)cccc2c1=O | 5 | 52* | 10 | -10 | 15 | 11
Cc1ccc(-c2ccc(CN3C(C)C(=O)N(Cc4cn(Cc5ccco5)nn4)CCS3(=O)=O)cc2)c(C)c1 (centres undefined) | nt | 10 | 48 | 2 | -2 | -3
COC(=O)C1=CN(c2ccc(F)cc2)C=C(C(=O)OC)C1c1cccc([N+](=O)[O-])c1 | -6 | 11 | 16 | -22 | 8 | 14
C=CCn1c(SCc2ccc3nonc3c2)nnc1-c1cccs1 | 71* | 0 | 0 | -8 | 24 | 23
CC1=NC(=O)C(N=Nc2ccccc2)N1c1ccccc1 (centres undefined) | -39 | -276 | -2 | 0 | -226 | -66
SMILES | EBV LMP1 NFkB | Peg3 prom inh | CF NFkB inh | KKLEB cytotox | HIF-2a inh | Shn3 inh set2
CCC(C)NC(=O)c1cn(CC)c2cc(N3CCN(C(=O)c4ccco4)CC3)c(F)cc2c1=O (centres undefined) | 0 | 36 | 12 | -12 | 31 | 13
O=C1/C(=C\c2ccccc2)CCC/C1=C/c1ccccc1 | -26 | -10 | -57 | 8 | -11 | 7
COc1ccc(OCCNC2CCCC2)cc1 | -8 | 2 | -9 | -7 | -8 | -111
Cc1ccc(C(=O)NCc2ccc3c(c2)OCO3)c(Cl)c1 | -10 | -78 | 11 | -10 | -112 | -23
O=C(/C=C/c1ccccc1)c1ccc2ccccc2c1 | -27 | 78* | -24 | 8 | -220 | -61
COc1ccc(Cc2nc3ccc(C(=O)NCCc4cccc(C)n4)cc3o2)cc1 | 7 | -27 | -4 | -2 | -16 | -5
O=[N+]([O-])c1cc(CN2CCN(c3ccccc3)CC2)c(O)c2ncccc12 | 80* | 59* | 6 | 9 | 17 | 90*
CCOc1ccc(C(C)=O)cc1COC(=O)CNC(=O)C12CC3CC(CC(C3)C1)C2 | 19 | -2 | -16 | -14 | 12 | 7
CC(=O)Nc1ccc(S(=O)(=O)N2CCN(Cc3cccs3)CC2)cc1 | -1 | 5 | -3 | 3 | 4 | 9
Cc1cc(N2CCCC2)c(F)cc1/C=C\[N+](=O)[O-] | 19 | 79* | -11 | 3 | -29 | 30
Cc1ccc(-c2nc3ccccc3[nH]2)cc1NC(=O)c1sc2cc(Cl)ccc2c1Cl | 5 | 83* | -19 | 2 | -76 | -14
COc1ccc(CNC(C)C23CC4CC(CC(C4)C2)C3)c(OC)c1OC (centres undefined) | 3 | 1 | 11 | -6 | 20 | 18
COc1cccc(C(=O)CC(=O)C(=O)Nc2ccc(C)cc2Cl)c1 | 46* | -3 | 0 | 1 | 8 | 3
Cc1c(Cl)cccc1NC(=O)CNCc1ccccc1F | 2 | 9 | 0 | -6 | 14 | -2
CN1CCN(CCOC2Cc3ccccc3Sc3ccc(Cl)cc32)CC1 (centres undefined) | -18 | 36 | 17 | -10 | 11 | 17
O=C(NCc1cccnc1)C(=O)C1C(=O)Nc2ccccc21 (centres undefined) | -7 | 16 | 14 | -2 | 16 | nt
O=C(N/N=C/c1cccs1)c1ccccn1 | -9 | -142 | -1 | 15 | -84 | -32
COc1ccc(/C=N/NC(=O)c2ccc(Cl)cc2)cc1Cn1cc(Cl)cn1 | 1 | 12 | 17 | -51* | -2 | 69
COc1cccc(NC(=O)CC2C(=O)NC3CCCCC3N2C(=O)c2ccc(F)cc2)c1 (centres undefined) | 7 | 10 | -7 | 3 | 1 | -11
